Measured values: article PMC6212790, “How bacterial xenogeneic silencer rok distinguishes foreign from self DNA in its resident genome”
Over roughly 33,000 sequences, “e-score” has its median near -0.038; the highest 2% begin near 0.33. This is one part of a sample in which the highest values are shown more often than they occur.

target: T1, GST-Rok-C97-191 (Bacillus subtilis subsp. subtilis str. …, UniProt O34857 97-191); assay: protein binding microarray; Rok is a gene silencer of Bacillus subtilis; high values mean tight binding; conditions: protein: recombinant; tags: GST (pTH5325, pDEST15-Magic modified); dsDNA, one strand shown
T1 sequence: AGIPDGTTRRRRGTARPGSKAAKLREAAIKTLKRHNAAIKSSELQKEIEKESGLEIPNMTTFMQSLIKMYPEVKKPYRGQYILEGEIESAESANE
Outline: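 Every oligonucleotide joins a 25-mer constant primer to a 35-mer variable part drawn from a de Bruijn sequence of order 10, so each non-palindromic 8-mer appears at least 32 times and each palindromic 8-mer 16 times. The preference for every 8-mer is reported as a unitless, rank-based enrichment score (E-score). This score spans 0.5 for the most favored 8-mer to −0.5 for the most disfavored.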

Question: How did the binding signal turn out when ATTATCTC was run?
Answer: 0.0108 E-score

Question: ACAACCAC was tested. Which binding signal did it give?
Answer: -0.126 E-score

Question: CCTACTAA was tested. Which binding signal did it give?
Answer: 0.101 E-score

Question: With CTATATCA as the sequence, how does the binding signal read?
Answer: 0.185 E-score

Question: Which binding signal does the source give for GCAATTTA here?
Answer: 0.257 E-score

Question: How did the binding signal turn out when AGAAATTA was run?
Answer: 0.344 E-score

Question: For ATATTTAA, which binding signal is on record?
Answer: 0.338 E-score

Question: For GTTTTATA, which binding signal is on record?
Answer: 0.122 E-score

Question: With ACATCTAG as the sequence, how does the binding signal read?
Answer: 0.323 E-score

Question: GATAAGAA was tested. Which binding signal did it give?
Answer: 0.0314 E-score

Question: How did the binding signal turn out when AGCAGTCA was run?
Answer: 0.0635 E-score

Question: AAAGTTCG was tested. Which binding signal did it give?
Answer: 0.0847 E-score

Question: GAATGGTA was tested. Which binding signal did it give?
Answer: 0.39 E-score

Question: Which binding signal does the source give for AGAAACTA here?
Answer: 0.377 E-score

Question: ACTAACTG was tested. Which binding signal did it give?
Answer: 0.16 E-score

Question: With ATTACTGC as the sequence, how does the binding signal read?
Answer: 0.11 E-score

Question: For ATATACCG, which binding signal is on record?
Answer: 0.384 E-score

Question: With CAAGTTGA as the sequence, how does the binding signal read?
Answer: -0.0731 E-score

Question: AAACTAGC was tested. Which binding signal did it give?
Answer: 0.337 E-score

Question: Which binding signal does the source give for AGTTTGTC here?
Answer: 0.0866 E-score

Question: How did the binding signal turn out when CAGTTATA was run?
Answer: 0.187 E-score

Question: How did the binding signal turn out when GTGTTGTA was run?
Answer: 0.158 E-score

Question: Which binding signal does the source give for GATAAGAC here?
Answer: 0.14 E-score

Question: How did the binding signal turn out when AATCGCCA was run?
Answer: -0.00284 E-score

Question: With ATTTATAA as the sequence, how does the binding signal read?
Answer: 0.294 E-score

Question: For AATAGTGT, which binding signal is on record?
Answer: 0.242 E-score

Question: With CCTCTTCA as the sequence, how does the binding signal read?
Answer: -0.193 E-score

Question: ATGTGCCA was tested. Which binding signal did it give?
Answer: -0.163 E-score

Question: Which binding signal does the source give for CTGCCTTC here?
Answer: -0.104 E-score

Question: How did the binding signal turn out when ATTACCAA was run?
Answer: 0.333 E-score

Question: AATTACAG was tested. Which binding signal did it give?
Answer: 0.249 E-score

Question: For CATTTTTA, which binding signal is on record?
Answer: 0.184 E-score

Question: With CCACTTAG as the sequence, how does the binding signal read?
Answer: -0.0775 E-score

Question: How did the binding signal turn out when GAAACTAC was run?
Answer: 0.46 E-score

Question: For CAAACTAG, which binding signal is on record?
Answer: 0.287 E-score

Question: Which binding signal does the source give for TATGACAA here?
Answer: -0.00238 E-score

Question: CTATACTC was tested. Which binding signal did it give?
Answer: 0.173 E-score

Question: With ATTTTCCC as the sequence, how does the binding signal read?
Answer: -0.00582 E-score

Question: With AGTGCACT as the sequence, how does the binding signal read?
Answer: 0.024 E-score

Question: For CCTATTCG, which binding signal is on record?
Answer: -0.0809 E-score

Question: ACTAAATA was tested. Which binding signal did it give?
Answer: 0.354 E-score

Question: With CATATTGC as the sequence, how does the binding signal read?
Answer: 0.0992 E-score

Question: For CGTCGCTC, which binding signal is on record?
Answer: -0.161 E-score

Question: For ACTAAACC, which binding signal is on record?
Answer: -0.0801 E-score

Question: For GCGGACGA, which binding signal is on record?
Answer: -0.188 E-score

Question: Which binding signal does the source give for GATAGTCA here?
Answer: 0.000914 E-score

Question: Which binding signal does the source give for AATATTCT here?
Answer: 0.347 E-score

Question: With AGGTAATG as the sequence, how does the binding signal read?
Answer: 0.113 E-score

Question: For GAATCTAC, which binding signal is on record?
Answer: 0.423 E-score

Question: Which binding signal does the source give for AGTATCTG here?
Answer: 0.198 E-score

Question: For ATGACGGG, which binding signal is on record?
Answer: -0.176 E-score

Question: Which binding signal does the source give for ACATGCGG here?
Answer: 0.0405 E-score

Question: For CACATGTC, which binding signal is on record?
Answer: -0.0475 E-score

Question: How did the binding signal turn out when ATTGCTGG was run?
Answer: 0.137 E-score

Question: With CGTAACTC as the sequence, how does the binding signal read?
Answer: 0.0679 E-score

Question: Which binding signal does the source give for CGCGGTAG here?
Answer: 0.00539 E-score

Question: With CTATATTA as the sequence, how does the binding signal read?
Answer: 0.355 E-score

Question: Which binding signal does the source give for CAAGCCTG here?
Answer: -0.132 E-score

Question: For ATACAGTA, which binding signal is on record?
Answer: 0.385 E-score

Question: For GAGTTTAA, which binding signal is on record?
Answer: 0.0511 E-score

Question: For ATATACCA, which binding signal is on record?
Answer: 0.344 E-score

Question: How did the binding signal turn out when ACGCCAAA was run?
Answer: -0.128 E-score

Question: How did the binding signal turn out when ACGGCCAG was run?
Answer: -0.104 E-score

Question: Which binding signal does the source give for AGAACTAT here?
Answer: 0.268 E-score

Question: For ATGAATTC, which binding signal is on record?
Answer: 0.0443 E-score

Question: AATTTCGC was tested. Which binding signal did it give?
Answer: 0.151 E-score

Question: For TGGCTGAA, which binding signal is on record?
Answer: 0.00639 E-score

Question: With AATTCGAT as the sequence, how does the binding signal read?
Answer: 0.215 E-score

Question: With CACAACTA as the sequence, how does the binding signal read?
Answer: 0.199 E-score

Question: For TGCTAGAA, which binding signal is on record?
Answer: 0.364 E-score

Question: How did the binding signal turn out when AATACTAT was run?
Answer: 0.35 E-score

Question: Which binding signal does the source give for CTAGATAA here?
Answer: 0.3 E-score

Question: For AAAGTGAC, which binding signal is on record?
Answer: -0.0335 E-score

Question: How did the binding signal turn out when AGCTAATC was run?
Answer: 0.102 E-score

Question: AGTAAATG was tested. Which binding signal did it give?
Answer: 0.205 E-score

Question: With AGAACTGG as the sequence, how does the binding signal read?
Answer: -0.0864 E-score

Question: For AACTAGAC, which binding signal is on record?
Answer: 0.193 E-score

Question: Which binding signal does the source give for ATGTGCAC here?
Answer: -0.0271 E-score

Question: ATTTATAG was tested. Which binding signal did it give?
Answer: 0.358 E-score

Question: AATTTACA was tested. Which binding signal did it give?
Answer: 0.331 E-score

Question: How did the binding signal turn out when ACTAGATC was run?
Answer: 0.335 E-score

Question: For GGTAATCA, which binding signal is on record?
Answer: -0.186 E-score

Question: Which binding signal does the source give for ACGTATAC here?
Answer: 0.137 E-score

Question: For CTCAATAA, which binding signal is on record?
Answer: 0.215 E-score

Question: ATAAATTA was tested. Which binding signal did it give?
Answer: 0.259 E-score

Question: Which binding signal does the source give for GTAGATAC here?
Answer: 0.381 E-score

Question: For CTAATATA, which binding signal is on record?
Answer: 0.36 E-score

Question: For ATAGGTAG, which binding signal is on record?
Answer: 0.358 E-score

Question: GGAAATTA was tested. Which binding signal did it give?
Answer: 0.28 E-score

Question: How did the binding signal turn out when AGACCTAG was run?
Answer: 0.0543 E-score

Question: Which binding signal does the source give for TGTACAAA here?
Answer: 0.355 E-score

Question: With CCGTACTA as the sequence, how does the binding signal read?
Answer: 0.201 E-score

Question: How did the binding signal turn out when CCACTAAC was run?
Answer: 0.0126 E-score

Question: With CCAGTGAC as the sequence, how does the binding signal read?
Answer: -0.156 E-score

Question: GGACGTCC was tested. Which binding signal did it give?
Answer: -0.0863 E-score

Question: How did the binding signal turn out when GTATTATA was run?
Answer: 0.388 E-score

Question: With TATAGTGA as the sequence, how does the binding signal read?
Answer: 0.199 E-score

Question: Which binding signal does the source give for GAAACTCC here?
Answer: 0.0382 E-score

Question: With CTAATTTA as the sequence, how does the binding signal read?
Answer: 0.305 E-score

Question: For AATTTGTA, which binding signal is on record?
Answer: 0.346 E-score

Question: How did the binding signal turn out when ATAGTTCA was run?
Answer: 0.265 E-score

Question: With AACTAACG as the sequence, how does the binding signal read?
Answer: 0.263 E-score

Question: AAGTACTG was tested. Which binding signal did it give?
Answer: 0.145 E-score

Question: GAATTTAC was tested. Which binding signal did it give?
Answer: 0.282 E-score

Question: How did the binding signal turn out when AGTTCTAA was run?
Answer: 0.142 E-score

Question: Which binding signal does the source give for GGTAGAGA here?
Answer: 0.173 E-score

Question: How did the binding signal turn out when TAATACTA was run?
Answer: 0.401 E-score

Question: Which binding signal does the source give for GTTATGTA here?
Answer: 0.292 E-score

Question: With GAGGGAAC as the sequence, how does the binding signal read?
Answer: -0.0649 E-score
